# Data as given in PubChem BioAssay AID588726 (The Scripps Research Institute Molecular Screening Center, 2011).
# The whole screen tested about 360,000 compounds, of which about 8,200 (2.3%) were called active. For the sample, actives were picked, then their nearest neighbours and some compounds at random. Unmarked numbers belong to inactive results. No stated cut-off is given here; in the data, active means inhibition above about 27%; inactive means the rest.
# Target: Fructose-bisphosphate aldolase (Mycobacterium tuberculosis (strain ATCC 25618 / H37Rv)) (UniProt P9WQA3)
# Assay: M. tuberculosis aldolase activity blockers – biochemical, fluorescence, strain H37Rv, primary screen (AID 588726);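 further: 0% = vehicle and 100% = reference inhibitor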
# Conditions: purified M. tuberculosis FBA, fluorescence read-out, at 1 µM, active compounds read high
# Sequence of Fructose-bisphosphate aldolase (Mycobacterium tuberculosis (strain ATCC 25618 / H37Rv)) (P9WQA3 whole entry, looked up): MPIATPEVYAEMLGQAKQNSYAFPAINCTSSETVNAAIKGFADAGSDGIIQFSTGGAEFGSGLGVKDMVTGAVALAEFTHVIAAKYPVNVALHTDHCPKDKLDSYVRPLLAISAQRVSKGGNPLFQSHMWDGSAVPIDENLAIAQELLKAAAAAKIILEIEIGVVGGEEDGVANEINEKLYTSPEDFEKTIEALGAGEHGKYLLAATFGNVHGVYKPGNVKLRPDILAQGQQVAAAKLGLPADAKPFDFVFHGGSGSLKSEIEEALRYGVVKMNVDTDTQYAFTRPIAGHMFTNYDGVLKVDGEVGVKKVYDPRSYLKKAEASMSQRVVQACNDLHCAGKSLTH
row,Compound,inhibition
1,Cc1cc(C)nc(SCc2cn3c(C)cc(C)nc3n2)n1,78.2% (active)
2,COCC1CCN(C(=O)c2ccc3oc(Cc4ccccc4)nc3c2)C1 (stereo unspecified),2.73%
3,Cc1cc(-c2ccccc2)n2nc(C)c(-c3ccccc3)c2n1,4.02%
4,Cc1ccc(C(=O)NNC(=O)OC(C)(C)C)c(Cl)c1,-0.17%
5,N#Cc1nc(COc2ccc(Cl)cc2)oc1N1CCCC1,-2.71%
6,CN(C)/C=N/c1cc(=O)n(C)c(=O)n1CC1CC1,-0.52%
7,Cc1sc2nc(SCCO)n(-c3ccccc3)c(=O)c2c1C,1.67%
8,CC(C)(C)NC(=O)c1cc(NC(=O)c2ccco2)cc(NC(=O)c2ccco2)c1,1.27%
9,O=C(O)c1[nH]c2ccccc2c1C(c1cccc(O)c1)c1c(C(=O)O)[nH]c2ccccc12,0.61%
10,O=c1cc(CN2CCCCCCC2)c2c(ccc3ccccc32)o1,17%
11,CC1CN(c2cc(=O)n(Cc3ccc(F)cc3)c(=O)[nH]2)CC(C)O1 (stereo unspecified),-1.34%
12,CC(C)CN1CCNC(=O)C1CC(=O)N(C)CC1CCOCC1 (stereo unspecified),91.2% (active)
13,Cc1ccc(C)c(Cn2cnc3c(oc4ccccc43)c2=O)c1,-1.54%
14,CCOc1ccc2nc(NCCNC(=O)C(C)(C)C)c(C)cc2c1,26.1%
15,O=[N+]([O-])c1ncc(Br)cc1Nc1ccccc1,-5.84%
16,CCN(C(=O)CSc1cccc[n+]1[O-])c1ccccc1,0.35%
17,CN(C)Cc1c(O)ccc2occ(C(O)c3ccccc3)c12 (stereo unspecified),6.31%
18,N#C/C(=C/c1ccc(N2CCCCC2)o1)C(=O)NCCc1c[nH]c2ccccc12,-32.6%
19,CCCCC(NC(=O)c1cccc(Br)c1)C(=O)O (stereo unspecified),3.7%
20,COC(=O)c1ccccc1NC(=O)CSc1ccccn1,1.02%
21,Cc1cccc(-c2cnc(C(O)c3ccc4ccccc4c3)[nH]2)c1 (stereo unspecified),-1.57%
22,Cc1oc2c(C)c3oc(=O)c(CC(=O)N[C@@H](CC(C)C)C(=O)N[C@@H](Cc4ccccc4)C(=O)O)c(C)c3cc2c1C,14.5%
23,CCOC(=O)c1cc(C)sc1NC(=O)C1CCC1,4.25%
24,CCc1ccc(Oc2coc3cc(O)ccc3c2=O)cc1,70.2% (active)

row,Compound,inhibition
1,CCCCNC(=O)CCNC(=O)c1ccc(C(C)(C)C)cc1,-0.2%
2,Cc1ccc(-c2nc3ccccc3c(=O)n2-c2ccc(Br)cn2)cc1,27.5% (active)
3,COc1cccc(NC(=O)c2cc(S(=O)(=O)N3CCc4ccccc43)cn2C)c1,-0.54%
4,CS(=O)(=O)N(Cc1ccccc1Cl)c1ccc(C(=O)NCc2cccnc2)cc1,-3.74%
5,O=C1c2ccccc2C(c2nc3ccccc3[nH]2)N1c1ccccc1 (stereo unspecified),0.93%
6,COc1cc(NC(=O)CSC(=S)N2CCCC2)c(OC)cc1Cl,9.36%
7,O=C(Nc1ccccc1C(=O)O)c1ccc(N2C(=O)C3CC=CCC3C2=O)cc1 (stereo unspecified),-1.48%
8,CCCC(C)n1[nH]c(=O)c2c(C)cc(C)nc21 (stereo unspecified),4.12%
9,O=C(CSc1nnc(-c2ccccc2O)o1)NC1CCCCC1,0.67%
10,O=c1c2ccccc2nc(-c2ccccc2)n1-c1ccccn1,-4.31%
11,Cc1ccc(-n2cc(CN(C)Cc3nccn3C)c(-c3cccc(C)c3)n2)cc1,-2.31%
12,Cc1nc2ccc(C(=O)N3CCSCC3)cc2s1,-8.83%
13,Cc1ccc(C=O)c([B-](F)(F)F)c1,2.07%
14,Cc1cccc(C(=O)Nc2ccc3c(c2)C(=O)N(CC(C)C)C3=O)c1,8.31%
15,COc1cc(OC)cc(C(=O)Nc2ccc(-c3nc4ccccc4o3)c(O)c2)c1,38% (active)
16,S=c1[nH]nc(Nc2ccccc2)s1,3.65%
17,CCc1ccc(Oc2coc3cc(OC(=O)c4cc5ccccc5oc4=O)ccc3c2=O)cc1,13.1%
18,CCC(=O)Nc1c(S(=O)(=O)c2ccccc2)c2nc3ccccc3nc2n1Cc1ccccc1,71.7% (active)
19,Cc1nc2nc(C)c(NS(=O)(=O)c3ccc(C(C)(C)C)cc3)c(=O)n2[nH]1,1.79%
20,O=C(CC(n1cncn1)C(Cl)(Cl)Cl)c1ccc([N+](=O)[O-])cc1 (stereo unspecified),5.32%
21,COc1ccc(C(=O)CN2C(=O)NC3(CCc4ccccc43)C2=O)c(OC)c1 (stereo unspecified),1.92%
22,Cc1coc(C)c1C(=O)CC1(O)C(=O)N(C)c2ccc(Cl)cc21 (stereo unspecified),-1.99%
23,COc1ccccc1C(=O)Nc1ccc(OCc2nnc3c4ccccc4c(C)nn23)cc1,1.57%
24,Cc1ccc(CN2CCC(N3CCC(C(=O)NCC4CCCO4)CC3)CC2)o1 (stereo unspecified),-1.69%

row,Compound,inhibition
1,CC(C)OC(=O)c1ccc(COc2ccc3ccc(=O)oc3c2)o1,17.9%
2,COc1ccc(CCNC(=O)Nc2ccc3c(c2)c(=O)n(C)n3C)cc1OC,156% (active)
3,CC(=O)Oc1ccc(C(C)=O)c2c1OCCO2,5.05%
4,Cc1ccccc1CSc1nnc(Cn2c(=O)sc3ccccc32)n1C,3.39%
5,CCCCN(C)CCCNC(=O)c1cc(-c2cccs2)nc2ccccc12,140% (active)
6,CCc1cccc(C)c1NC(=O)COC(=O)Cc1ccsc1,4.93%
7,C=CCn1c(COc2ccc(F)cc2)nnc1SCC(=O)Nc1cccc(S(N)(=O)=O)c1,0.32%
8,CCCCC[C@@H]1C=C(C(=O)OCC)[C@H](c2ccccc2)N1S(=O)(=O)c1ccc(C)cc1,-1.47%
9,CC(=O)Nc1cccc(-c2ccnc3c2CC(C)(C(=O)NCc2ccco2)O3)c1 (stereo unspecified),-0.36%
10,Cc1ccc(C)c(NS(=O)(=O)c2cc(Br)cnc2N)c1,3.42%
11,COC(=O)c1cc(-c2cccs2)nc2ccccc12,31.1% (active)
12,O=c1[nH]nc(SCCS(=O)(=O)c2ccc(F)cc2)n1-c1ccccc1C(F)(F)F,1.24%
13,COc1cc2c(cc1OC)C(C)N(S(=O)(=O)c1cnc(Cl)c(Cl)c1)CC2 (stereo unspecified),-4.46%
14,CCCCn1c(N)c(N(Cc2ccccc2OC)C(=O)COc2cc(C)ccc2Cl)c(=O)[nH]c1=O,1.47%
15,CCOc1ccc(C2C3=C(CCCC3=O)N(CC(=O)O)C3=C2C(=O)CCC3)cc1,39.2% (active)
16,CCN1CCc2c(C#N)c(NCc3ccccc3)nc(NCCO)c2C1,33.9% (active)
17,Cc1cc(C(=O)NNC(=O)c2cccc(S(=O)(=O)N3CCOCC3)c2)c2ccccc2n1,-2.38%
18,CN1CCN(CCCNC(=O)c2ccc(/C=C3\Oc4ccccc4N(Cc4ccc(Cl)cc4)C3=O)cc2)CC1,80.8% (active)
19,Cc1nc(-c2ccccc2)sc1-c1nnc(C2CC2)o1,18.1%
20,Nc1ccccc1-c1nc2ccncc2[nH]1,83.7% (active)
21,COCCCNC(=O)/C(C#N)=C/c1c(N2CCCCCC2)nc2ccccn2c1=O,74.5% (active)
22,Cc1cc(Cl)ccc1N1C(=O)CC(SCCC(=O)O)C1=O (stereo unspecified),5.32%
23,CCN(CCn1cccn1)C(=O)CC1C(=O)NCCN1Cc1cccc(OC)c1OC (stereo unspecified),0.01%
24,CCOC(=O)c1oc2c(CN3CCN(C)CC3)c(O)ccc2c(=O)c1-c1ccc(Br)cc1,-0.95%

row,Compound,inhibition
1,Cc1ccc(CCn2c3c(c4ccccc42)CN(C)CC3)cn1,4.44%
2,CCSc1nc2sc3c(c2c(=O)n1-c1ccc(C)cc1)CCN(C)C3,0.45%
3,COc1ccc(NC(=O)N2CCC3(CC2)OCCO3)c(OC)c1,-0.76%
4,O=[N+]([O-])c1ccc2c(c1)C(N1CCOCC1)/C(=C/C1(O)CCCCC1)O2 (stereo unspecified),-4.67%
5,COc1cccc(N(C(=O)c2ccn[nH]2)C2(C(=O)Nc3c(C)cccc3C)CCCCC2)c1,-2.93%
6,CS(=O)(=O)N(CC(=O)N1CCCC1)Cc1ccccc1,1.15%
7,Cc1cccc(C2c3c(n(C)c(=O)n(C)c3=O)N=C3c4ccccc4C(=O)C32)c1 (stereo unspecified),-1.16%
8,C=CCOc1cccc(CNCc2cccnc2)c1,-1.51%
9,COc1ccc(CNC(=O)c2cc(=O)c3c(C)cc(C)cc3o2)cc1,-0.13%
10,CCC(C)(C)C1CCC(=NNC(=O)c2ccc(Br)o2)CC1 (stereo unspecified),-1.67%
11,COc1ccc2[nH]c3c(c2c1)CCN[C@H]3C,0.12%
12,CCOC(=O)Cn1c(=O)n(Cc2ccc(OC)cc2)c(=O)c2cccnc21,99.3% (active)
13,COc1ccc(CCNC(=O)COc2cc(C)cc3oc(=O)c(C)c(C)c23)cc1OC,2.14%
14,Cc1nc2cccnc2nc1C,-0.64%
15,Cc1nc2ccccc2nc1CC(O)(c1ccccc1)c1ccccc1,0.56%
16,O=C(NCc1ccco1)c1sc2cccc(F)c2c1Cl,5.05%
17,O=C(CN1C(=O)NC2(CCCC2)C1=O)Nc1ccc(F)c(F)c1F,-0.1%
18,CCOc1ccc2c(=O)c(-c3ccc4c(c3)OCCCO4)c(C)oc2c1,-0.24%
19,Nc1ccccc1C(=O)NC1CCCCNC1=O (stereo unspecified),68.5% (active)
20,C/C(O)=C\c1nc(=O)c2c(C)cc(C)nc2n1-c1ccccc1,4.59%
21,CCN1CC=C2C(C#N)=C(N)C(C#N)(C#N)[C@H](c3ccoc3)[C@H]2C1,28% (active)
22,Cc1nc2nc[nH]n2c(=O)c1C/C=C/c1ccccc1,-4.22%
23,CC(C)C(C)(C#N)NC(=O)CSc1nc2scc(-c3ccccc3)c2c(=O)[nH]1 (stereo unspecified),-1.25%
24,O=C(NCc1ccccc1)c1ccc(CNc2c(N3CCCC3)c(=O)c2=O)cc1,4.44%
